Source: PubChem BioAssay (Paczesny and Yang Labs, IUPUI and University of Michigan)
ST2 IL33 inh: inhibitors of human ST2 (IL1RL1) binding to IL-33. Q01638. AlphaLISA ST2-Fc/biotin-IL-33 interaction, 1 h. inhibition, % for hits at 17 µM. actives 2.3% (n = 78,000). AID 1259354; in the data active = inhibition above about 30%
Target sequence (Q01638 whole entry, looked up): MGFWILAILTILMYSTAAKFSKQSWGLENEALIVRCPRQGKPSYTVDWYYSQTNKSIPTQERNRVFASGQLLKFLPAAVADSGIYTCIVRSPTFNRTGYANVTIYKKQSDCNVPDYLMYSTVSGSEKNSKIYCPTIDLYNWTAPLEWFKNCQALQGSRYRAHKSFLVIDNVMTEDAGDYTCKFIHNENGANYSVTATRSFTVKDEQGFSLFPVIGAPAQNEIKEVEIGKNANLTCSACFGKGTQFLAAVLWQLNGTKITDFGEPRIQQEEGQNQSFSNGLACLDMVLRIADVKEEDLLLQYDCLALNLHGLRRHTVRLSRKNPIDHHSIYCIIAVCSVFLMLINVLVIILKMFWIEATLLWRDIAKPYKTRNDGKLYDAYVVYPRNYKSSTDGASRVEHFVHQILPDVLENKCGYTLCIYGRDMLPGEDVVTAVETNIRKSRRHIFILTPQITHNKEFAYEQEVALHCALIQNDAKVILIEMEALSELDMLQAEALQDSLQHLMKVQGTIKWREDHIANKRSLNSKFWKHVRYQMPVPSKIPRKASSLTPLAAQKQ
Starred values were filed as active, the others as inactive; ! = a repeat was not active. Only a selection was taken, and hits are over-represented in it overall.

`CC(C)NC(=O)C1CCC(Cn2c(=O)c3sccc3n(CC(=O)N3CCCCCC3)c2=O)CC1` (stereo not drawn) gave ST2 IL33 inh inactive.
COCc1nc(C)c(CNC(=O)C(C)n2cnc3ccccc32)s1 (stereo not drawn) was read as ST2 IL33 inh inactive.
For COc1cccc(/C=C2\C(=O)N(c3cccc(Cl)c3)N=C2C)c1 the results were ST2 IL33 inh inactive.
`O=c1[nH]c2ccc(N=Cc3ccc(O)cc3O)cc2[nH]1` gave ST2 IL33 inh inactive.
O=C1N(Cc2ccccn2)C(=O)C2(CCN(C3CCOCC3)CC2)N1Cc1ccccc1 was read as ST2 IL33 inh inactive.
`CC(=O)N1CCC(N2C[C@H](O)C[C@H]2c2nc(CS(=O)(=O)c3ccc(F)cc3)no2)CC1` gave ST2 IL33 inh inactive.
`CC1CN(C(=O)COc2ccccc2)C(C)CN1C(=O)COc1ccccc1` (stereo not drawn) gave ST2 IL33 inh inactive.
Screening COc1ccc2oc(=Nc3ccc(C(F)(F)F)cc3)c(C(=O)NC(C)=O)cc2c1 returned ST2 IL33 inh inactive.
COc1ccc(C(C[N+](=O)[O-])Sc2ccccc2N)cc1 (stereo not drawn) was read as ST2 IL33 inh 32%*!.
`CC(=O)Nc1ccc(S(=O)(=O)NCCSCc2ccc(Cl)cc2)cc1` gave ST2 IL33 inh inactive.
Screening NC(=O)C1CCN(C(=O)CCCn2c(=O)[nH]c3ccc(Br)cc3c2=O)CC1 returned ST2 IL33 inh inactive.
For COc1ccccc1-c1cccc(C(=O)NCCN2CCOC2=O)c1 the results were ST2 IL33 inh 31%*.
Screening N#CC1CC(c2ccccc2)=NN1c1ccccc1 (stereo not drawn) returned ST2 IL33 inh 96%*.
`CCc1c(C)nn(CC(=O)N2CCCC(Nc3ccccc3)C2)c1C` (stereo not drawn) gave ST2 IL33 inh inactive.
Cc1nnc([C@H]2CCN(Cc3cnc4ccccc4c3)C2)o1 was read as ST2 IL33 inh inactive.
Screening O=C1C[C@H]2CC[C@@H](CN1)N2C(=O)Cn1nnc(-c2ccc(F)cc2)n1 returned ST2 IL33 inh inactive.
`O=C(Nc1c(-c2cccs2)nc2ccccn12)c1c(F)cccc1F` gave ST2 IL33 inh inactive.
Screening COc1cccc(NS(=O)(=O)c2cc(Br)cc3c2N(C(=O)C2CC2)CC3)c1 returned ST2 IL33 inh inactive.
Screening CC1CCc2c(sc(N=Cc3cccnc3)c2C#N)C1 (stereo not drawn) returned ST2 IL33 inh 30%*.
Screening OC(CC#CCN1CCOCC1)(c1ccccc1)C1CCCC1 (stereo not drawn) returned ST2 IL33 inh inactive.
For CCC(=O)NCCc1nc2ccccc2n1C(C)C the results were ST2 IL33 inh inactive.
Cc1ccc(N=Cc2c(Nc3cccc(Cl)c3)nc3c(C)cccn3c2=O)cc1 was read as ST2 IL33 inh inactive.
`CC(C)(O)C#Cc1ccc(C(=O)N2CC[C@@H](c3ccc(F)cc3)[C@H](O)C2)o1` gave ST2 IL33 inh inactive.
`CCOc1ccc(CN2C(=O)c3oc4ccccc4c3OCC2(C)C(=O)NC2CCCC2)cc1` (stereo not drawn) gave ST2 IL33 inh inactive.
For CCC(NC(=O)c1cn(Cc2ccccc2F)nn1)c1ccncc1 (stereo not drawn) the results were ST2 IL33 inh inactive.
Fc1cc(Br)ccc1-n1ncnc1-c1ccc2c(c1)OCO2 was read as ST2 IL33 inh inactive.
For N#Cc1c(N)sc2c1CCCC2 the results were ST2 IL33 inh 31%*.
Cc1cc(C=Nc2ccc(-c3nc4ccccc4o3)c(O)c2)c(O)c([N+](=O)[O-])c1 was read as ST2 IL33 inh 30%*.
`CCn1c(=O)c(-c2ccc3ccccc3n2)cc2cc(Br)ccc21` gave ST2 IL33 inh 36%*.
`Nc1ccc(Cl)c(NC(=O)CC(=O)c2ccccc2)c1` gave ST2 IL33 inh inactive.
CCC1Oc2ccccc2N(CC(=O)NCCCN2CCOCC2)C1=O (stereo not drawn) was read as ST2 IL33 inh inactive.
Cc1ccnc(NC(c2cccnc2)c2ccc3cccnc3c2O)c1 (stereo not drawn) was read as ST2 IL33 inh inactive.
For CC(C)C1CN(CC(=O)Nc2nccs2)CCC(=O)N1CC1CC1 (stereo not drawn) the results were ST2 IL33 inh inactive.
For CCCCCN=Cc1sc2ccc(OCC)cc2c1O the results were ST2 IL33 inh 33%*.
`Oc1ccccc1-c1nnc2n1N=C(c1ccc(Cl)cc1)CS2` gave ST2 IL33 inh inactive.
Screening CCOC(=O)c1c(NC(C)=O)sc2c1CCN(Cc1ccccc1)C2 returned ST2 IL33 inh inactive.
COc1cc(OC)c(OC)cc1CN1CCOc2ccc(CN3C[C@@H](C)O[C@@H](C)C3)cc2C1 was read as ST2 IL33 inh inactive.
Screening CCOC(=O)CNc1cccc(C(=O)N2CCCn3cncc3C2)c1 returned ST2 IL33 inh inactive.
Screening O=S(=O)(Cc1noc([C@@H]2C[C@@H](O)CN2Cc2cc3ccccc3o2)n1)c1ccc(F)cc1 returned ST2 IL33 inh inactive.
For O=C1c2ccccc2C(=O)N1c1cccc(-c2csc(=Nc3ccccc3)n2CCO)c1 the results were ST2 IL33 inh 48%*.
Screening COc1cccc(-c2nc3cc(N=Cc4cccc(OC)c4O)ccc3o2)c1 returned ST2 IL33 inh inactive.
